Bioassay records as filed in PubChem.
PLK1 PBD block – qHTS for Inhibitors of PLK1-PDB (polo-like kinase 1 - polo-box domain): Primary Screen | AID 720504, 2013 | Plk1 PBD binding of FITC phosphopeptide, fluorescence polarization | 360,000 tested, 2.8% active | Serine/threonine-protein kinase PLK1 (Homo sapiens), P53350 | Potency, µM, most hits filed as inhibitors; also: series mostly up to about 57 µM; nearly all actives have a fitted effect of over 65% in size
Target sequence (P53350 whole entry, looked up, the tested form may be a part): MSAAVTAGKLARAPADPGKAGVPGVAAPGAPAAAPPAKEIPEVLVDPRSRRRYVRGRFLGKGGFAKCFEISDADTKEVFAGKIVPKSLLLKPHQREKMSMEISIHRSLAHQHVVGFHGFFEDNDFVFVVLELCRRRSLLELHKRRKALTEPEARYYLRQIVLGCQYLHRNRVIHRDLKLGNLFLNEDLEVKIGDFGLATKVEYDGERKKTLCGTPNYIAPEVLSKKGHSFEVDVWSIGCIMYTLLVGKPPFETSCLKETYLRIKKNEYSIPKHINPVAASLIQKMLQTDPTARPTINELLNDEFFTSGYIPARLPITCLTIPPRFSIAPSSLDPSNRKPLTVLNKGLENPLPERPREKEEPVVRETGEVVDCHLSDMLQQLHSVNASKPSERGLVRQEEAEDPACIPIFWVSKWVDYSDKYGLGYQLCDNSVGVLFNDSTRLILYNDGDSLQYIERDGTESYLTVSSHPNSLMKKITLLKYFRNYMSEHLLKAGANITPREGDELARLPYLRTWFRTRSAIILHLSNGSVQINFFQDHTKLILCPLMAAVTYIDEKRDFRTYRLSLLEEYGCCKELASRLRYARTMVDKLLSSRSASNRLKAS
JMJD2A Tudor inh – qHTS Assay for Inhibitors of JMJD2A-Tudor Domain. Potency, µM (titrated, usually from 114 µM), hits mostly inhibitors. 390,000 tested, 4.4% active. AlphaScreen JMJD2A-Tudor / H3K4me3 peptide binding. AID 504339, 2011; also: nearly all actives have a fitted effect of over 50% in size
Sfp PPTase inh – qHTS Assay for Inhibitors of Bacillus subtilis Sfp phosphopantetheinyl transferase (PPTase); Biochemical Sfp PPTase activity, qHTS; Potency, µM, most hits filed as inhibitors; 310,000 tested, 3.5% active; AID 1490, 2009;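 also: the enzyme is Sfp with the accession as filed and its product quenches rhodamine fluorescence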
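Reaction rates are the 30-min fluorescence difference (ex 525, em 598 nm) in wells containing 15 nM Sfp, 5 uM rhodamine-CoA and 12.5 uM BHQ-2-YbbR at pH 7.6 with 10 mM MgCl2.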
BAZ2B inh – qHTS Assay for Inhibitors of BAZ2B; AlphaScreen BAZ2B-H3K14Ac peptide displacement; Potency, µM (doses to about 114 µM), usual class: inhibitors; 360,000 tested, 4.4% active; AID 504333, 2011; also: nearly all actives have a fitted effect of over 60% in size
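Multi-concentration screen (max 110 uM) measuring displacement of acetylated histone H3 peptide from BAZ2B by AlphaScreen, using 50 nM protein, 50 nM peptide and 10 ug/mL streptavidin donor plus Ni-chelate acceptor beads.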
G9a inh – qHTS Assay for Inhibitors of Histone Lysine Methyltransferase G9a. G9a H3K9 monomethylation, AlphaScreen, 2 h. AID 504332, 2011. Potency, µM (titrated, usually from 102 µM), actives largely listed as inhibitors. 350,000 tested, 8.8% active; also: nearly all actives have a fitted effect of over 75% in size
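Methyltransferase reactions run at room temperature for 2 h (20 nM enzyme, 500 nM biotin-H3K9 peptide, 20 uM SAM) after a 15 min compound preincubation; product detected by AlphaScreen beads and anti-H3K9me1 antibody.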
HP1b chromo inh – HTS for Inhibitors of HP1-beta Chromodomain Interactions with Methylated Histone Tails | 390,000 tested, 0.56% active | Chromobox protein homolog 1 (Homo sapiens), P83916 | Potency, µM (doses to about 114 µM), actives largely listed as inhibitors | AlphaScreen HP1-beta / biotin-H3K9me3 peptide binding; also: nearly all actives have a fitted effect of over 70% in size
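HP1-beta protein (50 nM final) preincubated 30 min at room temperature with biotinylated H3(1-18)K9me3 peptide (50 nM) in PBS pH 7.4, 0.01% Tween-20, then compound added for 30 min. AlphaScreen streptavidin donor/nickel chelate acceptor beads (10 ug/mL final), 30 min dark, luminescence read.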
Large screens that a line does not name were inactive. An excerpt weighted towards active compounds, which were near 12% of everything screened. Calls follow the shape of the dose curve; as a rule, active = well fitted curve in the direction sought with a large enough effect; inconclusive = small, poorly fitted or top-dose-only effect, or another doubt; inactive = no such curve, though single readings can be large; an effect the other way counts as inactive or inconclusive.

O=C(CN1CCN(c2cccc(Cl)c2)CC1)Nc1nccs1	BAZ2B inh inconclusive, G9a inh 40µM
Cc1csc(=O)n1CC(=O)OCC(=O)Nc1cc(Cl)ccc1[N+](=O)[O-]	BAZ2B inh inconclusive (no result: G9a inh)
Cc1ccc(C)c(NC(=O)CSc2ccc(-c3ccco3)nn2)c1	Sfp PPTase inh 14.1µM
CCOC(=O)N1CCN(C(=O)CSc2nnc3[nH]c(=O)c(C)c(C)n23)CC1	G9a inh 14.1µM (no result: Sfp PPTase inh)
COc1cc2c(cc1OC)C(C)N(C(=O)CCN1C(=O)C3C4C=CC(C4)C3C1=O)CC2 (centres undefined)	none
COc1cc(NC(=O)CSc2nnc3c(C)cc4cc(C)cc(C)c4n23)c(C(=O)O)cc1OC	none (no result: G9a inh)
C/C(=N\NC(=S)NC1CCCCC1)c1cccs1	JMJD2A Tudor inh inconclusive, BAZ2B inh 50µM, G9a inh inconclusive, HP1b chromo inh inconclusive
FC(F)(F)c1cc(N2CCOCC2)nc(-c2ccccc2)n1	PLK1 PBD block 27µM, JMJD2A Tudor inh inconclusive, HP1b chromo inh inconclusive
Cc1ccc(NC(=O)CC2SC3=NCCN3C2=O)cc1 (centres undefined)	Sfp PPTase inh 70.8µM, G9a inh 7.08µM
c1ccc2c(-c3nnc(SCc4cn5ccccc5n4)o3)c[nH]c2c1	G9a inh 8.91µM
O=C(N/N=C/c1ccc(OCc2ccccc2)cc1)c1cc[n+](Cc2ccccc2)cc1	JMJD2A Tudor inh inconclusive, G9a inh 70.8µM
NC(=O)C1CCN(c2nc3ccccc3nc2NS(=O)(=O)c2ccc(Br)cc2)CC1	none (no result: Sfp PPTase inh, BAZ2B inh, G9a inh)
COC(=O)CSc1nc2c(c(-c3ccc(O)cc3)c1C#N)CCCC2	G9a inh inconclusive
O=C(O)CC(CCc1ccccc1)OC1OC(CO)C(O)C(O)C1O (centres undefined)	JMJD2A Tudor inh 8.9µM, BAZ2B inh inconclusive, G9a inh inconclusive, HP1b chromo inh inconclusive
COC(=O)c1ccc(N(C(=O)CNC(=O)c2ccco2)C(C(=O)NC2CCCC2)c2ccco2)cc1 (centres undefined)	PLK1 PBD block 27µM
COc1ccc(CNC(=O)Cc2ccc(NC(=O)N3CCSc4ncccc43)cc2)cc1	G9a inh inconclusive (no result: PLK1 PBD block, Sfp PPTase inh)
COc1ccc(N/C(=C(/C(Cl)=C(Cl)Cl)[N+](=O)[O-])n2nnc3ccccc32)cc1OC	Sfp PPTase inh 20µM, BAZ2B inh 56µM, G9a inh 14µM (no result: PLK1 PBD block, JMJD2A Tudor inh, HP1b chromo inh)
COc1ccc(NC(=O)c2oc3ccccc3c2NC(=O)Cc2ccc(F)cc2)c(OC)c1	none (no result: PLK1 PBD block, Sfp PPTase inh)
O=C(COC(=O)c1ccc(O)cc1)Nc1cc(S(=O)(=O)N2CCCCCC2)ccc1Cl	none (no result: JMJD2A Tudor inh, Sfp PPTase inh, BAZ2B inh, G9a inh, HP1b chromo inh)
C[C@H](O)[C@@H]1C(=O)N2CCc3c([nH]c4ccccc34)[C@@H]2C[C@@H]1N(C)C(=O)c1ccco1	none (no result: JMJD2A Tudor inh, Sfp PPTase inh, BAZ2B inh, G9a inh, HP1b chromo inh)
Cc1nnc(N/N=C/c2ccccc2O)n1N	JMJD2A Tudor inh inconclusive, BAZ2B inh 40µM
Cc1ccc(Cn2ncc3c(N4CCN(c5ccc(C)cc5)CC4)ncnc32)cc1	G9a inh inconclusive
CC(=O)NC(c1ccccc1)c1nc(-c2cnc3ccccc3c2)cs1 (centres undefined)	none (no result: JMJD2A Tudor inh, Sfp PPTase inh, BAZ2B inh, G9a inh, HP1b chromo inh)
Cc1cc(F)ccc1S(=O)(=O)Nc1ccccc1C(=O)Nc1ncn[nH]1	none
CCN(CC)C(=O)c1sc(NC(=O)c2cccc([N+](=O)[O-])c2)c(C#N)c1C	G9a inh inconclusive
COc1ccc(NS(=O)(=O)c2cccc(-c3n[nH]c(=S)n3Cc3ccccc3)c2)cc1	BAZ2B inh inconclusive, G9a inh 7.08µM
CCn1c(CCn2c3ccccc3c3ccccc32)n[nH]c1=S	Sfp PPTase inh inconclusive, BAZ2B inh inconclusive, G9a inh 22µM
CCC(Sc1nc2ccc(N)cc2s1)C(=O)Nc1nccs1 (centres undefined)	JMJD2A Tudor inh 50µM, G9a inh 13µM
Cc1cn(C2CC3OCC(NC(=O)C4CCCN4C(=O)OC(C)(C)C)C3O2)c(=O)[nH]c1=O (centres undefined)	none (no result: PLK1 PBD block, BAZ2B inh, G9a inh)
